Here are results for 50 compounds from PubChem BioAssay AID894 (National Center for Advancing Translational Sciences (NCATS), 2007).

Hit rate of the full screen: of about 150,000 compounds, about 6,500 (4.3%) were called active. Inconclusive results (about 12%) are left out. This is one part of a sample in which actives are shown more often than they occur. The call rests on the fitted dose curve; in most records, active means well fitted inhibition curve with a large enough effect (not every such curve was filed as active); inconclusive means small, poorly fitted or top-dose-only effect, or another doubt; inactive means no such curve, though single readings can be large or run the other way.
On the % scale 0 is the no-effect control and ±100 the full control effect; potency means the concentration at half of the fitted maximal effect.

Chain of 15-hydroxyprostaglandin dehydrogenase [NAD(+)] (Homo sapiens) (P15428 whole entry, looked up): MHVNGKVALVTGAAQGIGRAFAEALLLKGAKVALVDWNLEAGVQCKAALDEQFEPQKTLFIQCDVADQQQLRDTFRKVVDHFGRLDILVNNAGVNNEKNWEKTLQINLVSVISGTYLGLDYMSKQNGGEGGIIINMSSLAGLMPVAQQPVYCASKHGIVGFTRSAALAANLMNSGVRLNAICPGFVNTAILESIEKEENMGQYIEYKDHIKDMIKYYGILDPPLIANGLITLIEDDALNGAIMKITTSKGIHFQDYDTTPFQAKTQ

The experiment has as its target 15-hydroxyprostaglandin dehydrogenase [NAD(+)] (Homo sapiens) (UniProt P15428). Description: qHTS Assay for Inhibitors of HPGD (15-Hydroxyprostaglandin Dehydrogenase). The conditions noted are these: purified HPGD, NADH fluorescence kinetic, PGE2 substrate; activity change, negative = inhibition: hits give low values. In outline:
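20 nM HPGD preincubated 15 min at room temperature with compound in 50 mM Tris-HCl pH 8, 0.01% Tween 20. Started with 1 mM NAD+ and 30 uM prostaglandin E2; NADH fluorescence (360/450 nm) read 5 times over 30-s intervals, last minus first.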
Turning to `Cn1c(SCC(=O)NC2CCCCC2)nnc1-c1cc2ccccc2o1`, the activity change, negative = inhibition is -3.43% (inactive). Same read-out and setting: the value for `COc1ccc(N2CCN(C(=O)CSc3ncnc4c3cnn4-c3ccc(OC)cc3)CC2)cc1` was -8.74% (inactive). Consider `Cc1nnc(SCC(=O)NC2CCCC2)s1`, for which the Potency was 28.2 µM (active). In the case of `Oc1cc2c(cc1O)CN(C(=S)NCCc1ccc(Cl)cc1)CCC2`, the Potency was 14.1 µM (active). As to `CCOC(=O)c1[nH]c2c(c1-c1ccccc1)C(=O)CC(c1ccc(Cl)cc1)C2` (stereo not given), the activity change, negative = inhibition is -2.93% (inactive). Same read-out and setting: next, `Cc1cccc(Cn2c(SCCO)nc3c2c(=O)n(C)c(=O)n3C)c1`: -7.66% (inactive); `Brc1cccc(-c2nnc3n2CCC3)c1`: -11.6% (inactive). The same measure, in the same setting: next, `CC(=O)NC1C(OCc2ccccc2)OC(COC(C)=O)C(OC(C)=O)C1OC(C)=O` (stereo not given): -0.385% (inactive).

Consider `CC(C)Cc1cc(C(=O)Nc2cc(Br)ccc2O)no1`, for which the Potency was 25.1 µM (active).

As for `N#Cc1ccc(C(=O)Nc2nc(-c3cccs3)c(C(=O)C(F)(F)F)s2)cc1`, the activity change, negative = inhibition is 3.33% (inactive). `CCCCC(=O)Nc1ccc(C(=O)Nc2cc(C(F)(F)F)ccc2Cl)cc1`: the activity change, negative = inhibition is -6.97% (inactive). With `O=C(CSc1nnc(-c2ccncc2)o1)NCc1ccc(Cl)cc1`, the activity change, negative = inhibition is -1.7% (inactive). On the same count and under the same terms, the value for `Cc1c(NC(=O)Nc2ccccc2)cccc1[N+](=O)[O-]` was -4.65% (inactive); that for `COc1ccc([N+](=O)[O-])cc1NC(=O)C(C)OC(=O)C1c2ccccc2Oc2ccccc21` (stereo not given) was -5.7% (inactive). As to `C=CCn1c(CSc2nc3ccccc3s2)nnc1SCC(=O)NCc1ccco1`, the Potency is 17.8 µM (active).

As to `O=C(Nc1cccc([N+](=O)[O-])c1)c1ccc2c(c1)OCO2`, the activity change, negative = inhibition is -1.46% (inactive). On the same count and under the same terms, next, `C/C(=N/NS(=O)(=O)c1ccccc1)c1ccc(NC(=O)C(F)(F)F)cc1`: -4.99% (inactive); `Cc1ccsc1/C=N/n1c(=S)[nH]nc(C)c1=O`: -6.69% (inactive).

As to `COCCNC(=O)COc1ccccc1C`, the activity change, negative = inhibition is -18.6% (inactive). `CC(C)Nc1ncnc2c1nnn2Cc1ccccc1`: the Potency was 28.2 µM (active). On to `O=C(/C=C/c1ccccc1[N+](=O)[O-])NCC1CCCO1` (stereo not given), for which the Potency was 4.47 µM (active). For `CCCCN(CC)C(=S)Nc1ccc2nc3n(c(=O)c2c1)CCCCC3`, the activity change, negative = inhibition is -1.94% (inactive). The same measure, in the same setting: the value for `Cc1ccnc(NC(=O)c2ccoc2C)c1` was -2.58% (inactive).

As for `Cc1ccnc(-n2sc3ccccc3c2=O)n1`, the Potency is 0.794 µM (active). Regarding `O=C(Nc1ccccc1)OCc1cc(-c2ccc(Cl)cc2)on1`, the activity change, negative = inhibition was -7.01% (inactive). Same read-out and setting: next, `c1ccc(COc2nsnc2N2CCOCC2)cc1`: -17.1% (inactive). In the case of `Cc1cccc(C(=O)NC(=S)N2CCN(c3ccc([N+](=O)[O-])cc3)CC2)c1`, the activity change, negative = inhibition is -19.1% (inactive). Turning to `CC(=O)N1CCN(C(=O)c2cccc(S(=O)(=O)Nc3ccc(C)cc3)c2)CC1`, the activity change, negative = inhibition was 4.03% (inactive). The same measure, in the same setting: next, `Cc1ccc(Cl)cc1N1CCN(C(=O)c2cccc3c(=O)c(C)c(-c4ccccc4)oc23)CC1`: 0.844% (inactive). Still for that read-out and setting: the value for `CCCN1CNC(=S)N(CCc2ccccc2)C1` was 1.42% (inactive); that for `C[C@H]1Cc2c(-c3ccccc3)nc3c(c2CO1)CN(S(=O)(=O)c1ccc(Cl)c2nonc12)CC3` was -7.2% (inactive). The same measure, in the same setting: next, `O=C(c1ccc2c(c1)OCO2)N1CCN(C(=O)c2ccco2)CC1`: -11.7% (inactive). `COc1cccc(NC(=S)NCc2ccccn2)c1`: the activity change, negative = inhibition is -28.2% (inactive).

As for `Cc1c(Cl)cccc1NC(=O)Nc1ccc(C(=O)N2CCCC2)cc1`, the Potency was 14.1 µM (active). As for `O=C(/C=C/c1cccs1)NCc1cccnc1`, the activity change, negative = inhibition is -9.43% (inactive).

Take `CCCCNC(=O)C1CCC(CNS(=O)(=O)c2ccc(NC(C)=O)cc2)CC1` (stereo not given): the activity change, negative = inhibition is -26.6% (inactive). Still for that read-out and setting: the value for `CCCC(=O)n1nc(-c2ccccc2)nc1N` was -7.53% (inactive); that for `COC(=O)Cc1ccc(NC(=S)NCc2ccc(Cl)cc2)cc1` was -8.96% (inactive). On the same count and under the same terms, next, `COC(=O)c1ccc(C(=O)OC)c(NC(=S)N2CCN(c3ccc(F)cc3)CC2)c1`: -14.5% (inactive); `O=C(CCOc1ccccc1)NCc1ccccc1`: -13.4% (inactive); `Cc1ccc2c(CSc3nncs3)cc(=O)oc2c1`: -18.3% (inactive).

In the case of `O=C(NCc1ccco1)c1ccc(CS(=O)(=O)Cc2ccc(F)cc2)o1`, the activity change, negative = inhibition was 2.28% (inactive). The same measure, in the same setting: next, `O=C(NC(CC(=O)N1CCN(c2ccccc2)CC1)c1ccccc1)c1ccccc1Cl` (stereo not given): -5.04% (inactive); `O=[N+]([O-])c1cc(S(=O)(=O)N2CCCC2)ccc1NN=C1CCCC1`: -4.68% (inactive); `COc1cc(OC)cc(-c2nc3ccccc3c(=O)n2NC(=O)c2cccnc2Cl)c1`: -8.81% (inactive). On the same count and under the same terms, the value for `CNC(=O)n1ccc(C(=O)N2CCCCC2)n1` was -21.9% (inactive). In the case of `COC(=O)C1=C(C)NC2=C(C(=O)c3ccccc32)C1c1ccc(-c2ccc(C(=O)O)cc2)o1` (stereo not given), the Potency is 17.8 µM (active).

Take `C/C(=N\NC(=O)c1ccccc1C)c1ccc(N2CCOCC2)cc1`: the activity change, negative = inhibition is -15.3% (inactive).

In the case of `O=C1c2ccccc2S(=O)(=O)N1CC(O)Cn1c2ccccc2c2ccccc21` (stereo not given), the Potency was 8.91 µM (active). In the case of `O=C1c2ccccc2C(O)N1Cc1ccccc1Cl` (stereo not given), the Potency was 12.6 µM (active).
